The test system of assay [1] is Human papillomavirus type 1a protein E7 (residues 44-93). Briefly: small molecules binding HPV E7 44-93 – biochemical, small-molecule microarray, residues 44-93, 635 nm fluorescence, primary screen (AID 1108).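 Also: E7 fragment applied at 1 µg/mL in TBST for 1 h at 4 C; score combines spot fluorescence with its signal to noise ratio.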 The conditions noted are these: fluorescence 635 nm, higher = more signal.
Assay [2] in a line: hepatitis C replication reporter changes, two-sided – Huh7 cells, luciferase reporter, HCV replication inhibitor project, primary screen (AID 1109).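 Also: huh7 hepatoma cells harbouring a luciferase neomycin HCV replicon reporter; luciferase luminescence as measure of HCV replicon replication; test concentration not given here.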 The following applies: Huh7 HCV replicon luciferase reporter, 48 h; higher = more signal.
The target in assay [3] is Left-right determination factor 2 (Homo sapiens) (UniProt O00292). In words: small molecules binding LEFTY2 protein – biochemical, small-molecule microarray, 635 nm fluorescence scan, primary screen (AID 1110). The following applies: higher = more signal.
Chain of Left-right determination factor 2 (Homo sapiens) (O00292 whole entry, looked up): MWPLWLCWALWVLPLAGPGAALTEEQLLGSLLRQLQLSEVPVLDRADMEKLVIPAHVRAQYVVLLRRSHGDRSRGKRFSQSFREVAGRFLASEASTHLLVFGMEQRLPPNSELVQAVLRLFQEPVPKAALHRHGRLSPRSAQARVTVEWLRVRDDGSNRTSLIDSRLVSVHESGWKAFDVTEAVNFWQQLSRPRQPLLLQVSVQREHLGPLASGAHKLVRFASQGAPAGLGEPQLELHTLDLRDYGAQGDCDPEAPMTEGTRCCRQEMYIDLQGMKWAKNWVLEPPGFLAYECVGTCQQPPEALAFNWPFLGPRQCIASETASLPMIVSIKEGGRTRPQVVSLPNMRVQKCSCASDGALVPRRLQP
Assay [4] has as its target Calmodulin-1 (Homo sapiens) (UniProt P0DP23). In words: small molecules binding calmodulin-1 with EGTA – biochemical, small-molecule microarray, Cy5-labelled CALM1, profiling panel (AID 1111).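 Also: labelled calmodulin applied in Tris saline Tween buffer holding calcium plus EGTA and DTT.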 The following applies: Cy5-CALM1 binding fluorescence, higher = more signal.
Assay [5] shares this target. In words: small molecules binding Ca-loaded calmodulin-1 – biochemical, small-molecule microarray, Cy5-labelled CALM1, plus calcium, artefact control for SMM control-protein annotation, profiling panel (AID 1112).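 Also: score merges spot fluorescence with signal to noise from triplicate slides.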 The conditions noted are these: Cy5-CALM1 binding fluorescence, higher = more signal.
A short description of assay [6]: probe aWnt5a binding to arrayed compounds – biochemical, biotinylated probe, 635/667 nm fluorescence, primary screen (AID 1113).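 Also: score merges 667 nm fluorescence intensity with signal-to-noise per printed feature.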 The conditions noted are these: small-molecule microarray, higher = more signal.
Assay [7] in a line: probe aShh binding to arrayed compounds – biochemical, biotinylated probe, 635/667 nm fluorescence, primary screen (AID 1114).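 Also: probe is biotin-labelled aShh protein from a stem cell growth factor screen; measures binding of labelled protein to compounds printed on the slide; score merges feature fluorescence at 667 nm with signal-to-noise.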 The conditions noted are these: small-molecule microarray, higher = more signal.
The nature of assay [8]: probe aNog binding to arrayed compounds – biochemical, biotinylated probe, 635/667 nm fluorescence, primary screen (AID 1115).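 Also: probe is biotinylated aNog protein used at 0.15 µg/mL for 1 h at 4 C; z-score combines 667 nm fluorescence of each spot with its signal to noise.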 The following applies: small-molecule microarray, higher = more signal.
For assay [9], the target named is Torsin-1A-interacting protein 1 (Homo sapiens) (UniProt Q5JTV8). In words: compound microarray binding of lysate hLAP1 – cell lysate, small-molecule microarray, COS7 lysate, 635/667 nm fluorescence, primary screen (AID 1116). The following applies: 635 nm fluorescence, higher = more signal.
Chain of Torsin-1A-interacting protein 1 (Homo sapiens) (Q5JTV8 whole entry, looked up): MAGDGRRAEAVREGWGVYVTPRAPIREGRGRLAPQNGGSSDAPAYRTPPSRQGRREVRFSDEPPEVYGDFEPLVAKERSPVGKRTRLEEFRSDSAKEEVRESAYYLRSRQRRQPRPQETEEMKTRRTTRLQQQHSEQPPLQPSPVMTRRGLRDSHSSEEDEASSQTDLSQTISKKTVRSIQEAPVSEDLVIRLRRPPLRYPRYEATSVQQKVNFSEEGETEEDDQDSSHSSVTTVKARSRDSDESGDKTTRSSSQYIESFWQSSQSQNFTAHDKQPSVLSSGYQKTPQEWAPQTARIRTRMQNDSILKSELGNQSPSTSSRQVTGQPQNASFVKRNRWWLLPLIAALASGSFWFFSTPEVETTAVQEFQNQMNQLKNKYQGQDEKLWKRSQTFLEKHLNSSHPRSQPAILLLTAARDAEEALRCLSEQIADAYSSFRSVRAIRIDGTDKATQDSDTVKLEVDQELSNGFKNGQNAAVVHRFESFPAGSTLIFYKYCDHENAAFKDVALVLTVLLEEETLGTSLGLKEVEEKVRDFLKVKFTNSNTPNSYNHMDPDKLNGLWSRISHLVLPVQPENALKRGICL
The target in assay [10] is Alpha-bungarotoxin (Bungarus multicinctus) (UniProt P60615). Briefly: compounds binding labelled alpha-BTX control protein – biochemical, small-molecule microarray, Alexa647 label, 635/667 nm fluorescence, artefact control for SMM control protein annotation, profiling panel (AID 1117). The following applies: alpha-BTX-A647 binding fluorescence, higher = more signal.
Chain of Alpha-bungarotoxin (Bungarus multicinctus) (P60615 whole entry, looked up): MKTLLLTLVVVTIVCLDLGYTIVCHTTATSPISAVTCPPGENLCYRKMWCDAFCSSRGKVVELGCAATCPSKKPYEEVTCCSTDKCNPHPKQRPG
The target of assay [11] is Albumin (Bos taurus) (UniProt P02769). In words: compounds binding labelled BSA control protein – biochemical, small-molecule microarray, Alexa647 label, 635/667 nm fluorescence, artefact control for SMM control protein annotation, profiling panel (AID 1118).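 Also: score merges 667 nm emission intensity and signal-to-noise per printed compound spot.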 The conditions noted are these: BSA-A647 binding, fluorescence 635 nm, higher = more signal.
Chain of Albumin (Bos taurus) (P02769 whole entry, looked up): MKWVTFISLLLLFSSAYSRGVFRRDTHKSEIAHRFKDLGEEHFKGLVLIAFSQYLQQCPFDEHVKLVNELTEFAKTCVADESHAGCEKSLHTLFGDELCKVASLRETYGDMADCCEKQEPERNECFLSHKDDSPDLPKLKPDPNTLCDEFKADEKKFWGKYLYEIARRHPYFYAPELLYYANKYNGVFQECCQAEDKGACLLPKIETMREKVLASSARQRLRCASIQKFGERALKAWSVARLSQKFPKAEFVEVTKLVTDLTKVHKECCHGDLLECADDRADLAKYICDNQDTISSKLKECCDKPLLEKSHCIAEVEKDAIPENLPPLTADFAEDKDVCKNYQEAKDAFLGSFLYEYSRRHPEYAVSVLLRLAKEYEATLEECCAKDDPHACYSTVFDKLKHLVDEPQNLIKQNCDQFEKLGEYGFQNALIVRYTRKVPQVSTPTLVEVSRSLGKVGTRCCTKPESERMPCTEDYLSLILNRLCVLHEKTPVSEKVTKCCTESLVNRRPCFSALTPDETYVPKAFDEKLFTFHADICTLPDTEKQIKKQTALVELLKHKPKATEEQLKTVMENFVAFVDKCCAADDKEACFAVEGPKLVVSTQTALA
Assay [12] can be described thus: probe aXIP binding to arrayed compounds – biochemical, NeuroSMM set, 635/667 nm fluorescence, primary screen (AID 1119).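 Also: probe is the protein aXip251-270 applied at 1 µg/mL to compound-printed slides; binding of probe to printed compounds measured as 667 nm fluorescence plus signal to noise.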 The conditions noted are these: small-molecule microarray, higher = more signal, called active from +8 up or from −8 down.
Assay [13] in a line: probe aNOTCH3 binding on compound microarray – biochemical, small-molecule microarray, 635/667 nm fluorescence, primary screen (AID 1120).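 Also: probe is a biotin-tagged antibody raised against NOTCH3 rather than NOTCH3 protein; score merges spot fluorescence near 667 nm with spot signal to noise.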 The following applies: higher = more signal.
A short description of assay [14]: probe aNOTCH2 binding on compound microarray – biochemical, small-molecule microarray, 635/667 nm fluorescence, primary screen (AID 1121).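 Also: score merges feature fluorescence read at 667 nm with its signal to noise.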 The conditions noted are these: higher = more signal.
The target of assay [15] is Carbonic anhydrase 2 (Homo sapiens) (UniProt P00918). In words: compounds binding carbonic anhydrase 2 – biochemical, small-molecule microarray, Alexa647-labelled CAII, profiling panel (AID 1122). The following applies: CAII-A647 binding fluorescence, higher = more signal.
The nature of assay [16]: COS7 lysate on small-molecule microarray, probe aHis, 635 nm (AID 1123).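 Also: z-score combines 667nm fluorescence intensity with signal-to-noise per printed compound spot.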 The following applies: COS7 cell lysate, fluorescence, higher = more signal.
Assay [17] in a line: probe aLAP1 signal on lysate-treated microarray – cell lysate, small-molecule microarray, COS7 lysate, primary screen (AID 1124).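 Also: lysate comes from COS7 cells expressing LAP1 and is applied at 0.3 µg/mL; score merges spot fluorescence near 667 nm with signal-to-noise over triplicate slides.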 The following applies: probe aLAP1, fluorescence, higher = more signal.
In assay [18] the test system is Sam68 (KHDRBS1). In words: compounds binding KHDRBS1 protein – biochemical, small-molecule microarray, 635 nm fluorescence, primary screen (AID 1125).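 Also: score merges 667 nm channel intensity with signal to noise over triplicate slides.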 The conditions noted are these: higher = more signal.
Assay [19] concerns Chordin-like protein 2 (CHRDL2). In words: compounds binding chordin-like 2 – biochemical, small-molecule microarray, 635 nm fluorescence, primary screen (AID 1126).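 Also: printed compound slides probed with Chrdl2 protein at 4 µg/mL for 1 h at 4 C; score merges 667 nm emission intensity with signal to noise over three replicate slides.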 The following applies: fluorescence 635 nm, higher = more signal.
Assay [20] has as its target Concanavalin-A (Canavalia ensiformis) (UniProt P02866). Briefly: compounds binding concanavalin A lectin – biochemical, small-molecule microarray, Alexa647 label, 635 nm, artefact control for SMM control protein annotation, primary screen (AID 1127).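 Also: z combines 667 nm emission intensity with signal-to-noise across three replicate slides.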 The conditions noted are these: ConA-A647 binding fluorescence, higher = more signal.

Activity calls are given as the source filed them.

Chain of Concanavalin-A (Canavalia ensiformis) (P02866 whole entry, looked up): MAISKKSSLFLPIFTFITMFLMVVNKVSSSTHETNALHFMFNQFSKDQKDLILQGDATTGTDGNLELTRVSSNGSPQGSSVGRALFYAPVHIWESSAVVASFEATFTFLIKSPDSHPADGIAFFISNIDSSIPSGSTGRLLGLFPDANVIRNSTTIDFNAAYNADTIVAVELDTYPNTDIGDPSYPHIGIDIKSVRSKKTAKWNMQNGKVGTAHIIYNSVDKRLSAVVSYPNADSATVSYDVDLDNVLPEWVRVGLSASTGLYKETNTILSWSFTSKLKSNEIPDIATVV

Regarding `COc1cc2c(cc1O)C=[N+](Cc1cc3c(cc1Br)OCO3)CC2`, the composite z-score in assay [1] was -0.411; in assay [3] it was -0.678; in assay [4] it was -1.01; in [5], -0.0978; in [6], -0.16; in [7], -0.16. Moreover, the composite z-score in [8] is -0.492; in assay [9], -0.479; in [10], -2.64; in assay [11], -0.71; in assay [13] it was -0.185; in [14], -0.126. Further, the composite z-score in assay [15] was 0.844; in assay [16] it was 0.0478; in [17] it was 0.27; in [18], -0.54; in assay [19], -0.139; in assay [20] it was -1.27. In assay [2], the z-score is -0.537. The composite Z-score in assay [12] was -0.402 (inactive).
Turning to `CCCNC(=O)[C@@H]1c2ccccc2C(=O)N(Cc2ccccc2OC)[C@H]1c1ccc(CO)cc1`, the composite z-score in assay [1] is 1.46; in assay [3], 0.146; in [4] it was 1.07; in [5], 0.485; in assay [6], -0.0512; in [7] it was -0.173. The composite z-score was 0.57 in assay [8]; 0.239 in assay [9]; 1.25 in assay [10]; 0.735 in [11]; -0.0573 in assay [13]; -0.0966 in [14]. For the same molecule, the composite z-score in assay [15] was 0.604; in assay [16], 1.83; in assay [17], 0.614; in [18] it was 1.1; in assay [19], -0.0218; in assay [20], 0.748. For the same molecule, in [2], the z-score is -1.12. Also, the composite Z-score in assay [12] was -0.228 (inactive).
With `O=C1C2C=CC(C(O)c3ccc(-c4ccccc4)s3)N(Nc3ccccc3)C2C(=O)N1c1ccccc1` (stereo not given), the composite z-score is 1.47 in [1]; -0.44 in assay [3]; 1.45 in assay [4]; 0.133 in assay [5]; 0.105 in assay [6]; 0.634 in assay [7]. For the same molecule, the composite z-score stood at 1.38 in [8]; 0.537 in [9]; 1.46 in assay [10]; 0.931 in assay [11]; 0.24 in assay [13]; 0.0554 in assay [14]. The composite z-score is 0.591 in assay [15]; 2.82 in assay [16]; 0.103 in assay [17]; 1.31 in assay [18]; 0.0135 in assay [19]; 0.963 in [20]. For the same molecule, in assay [2], the z-score is -0.978. Further, the composite Z-score in assay [12] was -0.375 (inactive).
In the case of `CC(C)(C)OC(=O)CC[C@@]1(C(=O)N2CCCCC2)N=C(c2ccc(OCCCO)cc2)O[C@@H]1c1ccccc1`, the composite z-score is 1.44 in assay [1]; 0.0209 in [3]; 1.72 in [4]; -0.0506 in [5]; 0.168 in assay [6]; 0.476 in assay [7]. In addition, the composite z-score is 0.414 in [8]; 0.774 in assay [9]; 0.873 in [10]; 0.962 in assay [11]; 0.372 in assay [13]; -0.0659 in assay [14]. Also, the composite z-score was 0.781 in [15]; 2.59 in assay [16]; 0.796 in assay [17]; 1.29 in assay [18]; -0.409 in [19]; 0.719 in assay [20]. In addition, in assay [2], the z-score was -1.49. The composite Z-score in assay [12] was -0.317 (inactive).
For the molecule `CCCNC(=O)[C@@]1(Sc2ccc(C)cc2)CC(=O)N(Cc2ccccc2C(F)(F)F)[C@@H]1c1ccc(CO)cc1I`, the composite z-score was 1.38 in assay [1]; -0.0375 in assay [3]; -0.214 in assay [4]; -0.611 in [5]; -0.0519 in [6]; 0.0639 in assay [7]. The composite z-score in assay [8] was 0.134; in [9], 0.332; in assay [10], 1.62; in assay [11] it was 0.31; in assay [13] it was 0.0696; in assay [14] it was -0.123. Also, the composite z-score amounted to 0.624 in [15]; 1.82 in assay [16]; 0.116 in assay [17]; 1.29 in [18]; 0.315 in [19]; 0.435 in [20]. The z-score in assay [2] is -1.91. For the same molecule, the composite Z-score in [12] was 0.222 (inactive).

The values are drawn from PubChem BioAssay.
